The test system of the test is RARa homodimer (NR concentration 270 nM). Nature of the test: PBM binding z-score (relative to random genomic background probes); higher = stronger binding; sequences stand for … in GC…GCGATTGACAGCGTAGAATGAAGG
In short, it runs like this: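 Random background probes are the reference for binding z-scores. These scores derive from regression-normalized fluorescence on custom Agilent 4×180K protein-binding microarrays incubated 1 h with ligand-free nuclear receptor dimers. Binding was detected with antibodies against each partner (one per run).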
CCTAGTGGGCCATTCAGAGGTCATTGATCATATG registered a PBM binding z-score of 0.902.

For TAGCCTAGGTCATGGTCCAGTATACCACGCGAAC, the PBM binding z-score is -0.386.

In turn, CAAACTAGGTCAAAGGTCTAAGTCGAGCCAACCA displayed a PBM binding z-score of 0.718.

Take CCTACTGGGCCATCAGGTCATAGATATCAACGTT: the PBM binding z-score turned out to be 0.283.

As to TCTATTAGTTGGTTAGGGCAACCGAAACAGCGGA, the PBM binding z-score is 1.17.

CGTCCAAGGTTAGCAGGTCAGTGAAAGCGACGTG: the PBM binding z-score is -0.223.

Take GGTGCTAGGTCAGGTTGGTCAGCTAACGGGTACG: the PBM binding z-score is 1.12.

Sequence TTACCAAGGTGGGCTGAGGTCGTTGATCCAACTC yielded a PBM binding z-score of 0.0238.

Take CAAACTAGGTCAAAGGTCATAGTCGAGCCAACCA: the PBM binding z-score is 2.53.

GCTGTTAGTTGAAAGGGCAACCGAATGATTCTCG had a PBM binding z-score of 0.147.

On to CGAACTAGGTCAGCCAGGACAGTGAATACATTGA, for which the PBM binding z-score was found to be 0.0532.

In the case of CCTACTGGGCCATCAGGTCATGGATATCAACGTT, the PBM binding z-score is -0.165.

With GGAACGAGGGCATTCGAGTTGATGGCATGGCGAT, the PBM binding z-score was -0.893.

For the sequence TAGCCTTGGTCAGATCGGGCCAGTATACGCTATA, the PBM binding z-score is -1.58.

The sequence AGAATGAGGTTAAGATCAGGGACACAGAATACAT came in with a PBM binding z-score of 1.57.

Turning to AGTCAAAGTTCACTAGGTGACGTAAGATTCAGCT, the PBM binding z-score amounted to 1.67.

Take GCTGCTAGGTCAACTGATGGTCAGTTAAAGCTCG: the PBM binding z-score was -0.0466.

On to GGCACGAGGGCATTCGAGTTGATAGCATGGCGAT, for which the PBM binding z-score is -0.627.

In the case of ACTCGGAGGACAAAGGTCAGAGCAACGCCAGTGA, the PBM binding z-score was 0.859.

Sequence ACTCGGAGAACAAAGGTCAGAGCTACGCCAGTGA registered a PBM binding z-score of 0.493.

Sequence TAGCCTAGGTCATGGGCCCGTATACCACGCGAAC showed a PBM binding z-score of 0.106.

As for ATATGTAGATTAAGGGTCATTCAGGTTGGTTCGC, the PBM binding z-score amounted to 2.24.

In turn, CGTCAAAGTTCAACCAAGGTAACGTAAAGCACGC displayed a PBM binding z-score of 1.73.

GATACAGGGTCAGTTAGAGGCCAGAGTATGGAAA yielded a PBM binding z-score of 0.673.

On to ACATGTAGGTTAGCTGGGGTCATTCAGACTAGGC, for which the PBM binding z-score came to 2.18.

TCTATTAGTTGATTAGGGCAAACGAAACAGCGGA came in with a PBM binding z-score of 0.996.

Regarding AGTCAAAGTTCAGGACGAGGTAACCTAAAGCACG, the PBM binding z-score amounted to 0.958.

CGTCCAAGGTCAGGGAGGTCAGTGAATGCCGAGT came in with a PBM binding z-score of 2.15.

Regarding GCGACTGGGGCATCAGCAGGTTAACATAACTTAA, the PBM binding z-score was -0.18.

CCTACTGGGCCAAGGTCATTGATCAGTCAAAGCA: the PBM binding z-score was -0.4.

Turning to TAGCCTAGGTCATGCGGGCCAGTCTAGTGTCGGC, the PBM binding z-score is -0.19.

In the case of ATCGAAAGGTCGAAGGTGAGTTTACCCACCCGAA, the PBM binding z-score is 0.0951.

In the case of GCAGACAGGTGAAACGTAGGTAACTCAGGGTGGC, the PBM binding z-score was -0.166.

As for TCATACAGGTGAAGGTAACTCAGGTACGCAGTCG, the PBM binding z-score was 0.817.

TAGCCTAGGTCATTCAGGGGCCAATATAGAAAGC showed a PBM binding z-score of 0.318.

CCTCACGGGTCAAGGTTATAGCACGGGTGGTACG yielded a PBM binding z-score of 0.228.

With TCGAGTGGGTTAGTCGGGGCATTCAGCCAACATA, the PBM binding z-score was determined as 0.0202.

On to CAAACTAGGCCAAAGGTCAAAGTCGAGCCAACCA, for which the PBM binding z-score was determined as 0.602.

As for CAAACTAGGGCACCGGAAGGTCAAAGTCCGCATG, the PBM binding z-score came out at 0.355.

For CTCGAAATGTCGGTTGAGGTGAGTATACGGATAA, the PBM binding z-score is -0.1.

The values above are taken from the supplement of paper PMC6555819.
